In all, about 360,000 compounds went through this assay and about 750 (0.21%) were called active. Another 2% or so got no clear call; they are omitted. What follows is part of a selection rich in actives, with near analogues and random picks from the rest. Values without a mark were called inactive. The call rests on the fitted dose curve; in most records, active means well fitted falling curve with a large enough effect; inconclusive means small, poorly fitted or top-dose-only effect; inactive means no such curve, though single readings can be large or run the other way.
On the % scale 0 is the no-effect control and ±100 the full control effect.

This assay can be described thus: qHTS Assay for Inhibitors of the HIV-1 protein Vpr. Further: nearly all actives have a fitted effect of over 50% in size. Particulars: S. pombe RE007 Vpr strain, BacTiter-Glo ATP luminescence, 24 h; series mostly up to 92.2 µM; activity change, negative = less growth: at the top concentration. From the text:
Human immunodeficiency virus type 1 (HIV-1), the causative agent of AIDS, contains a protein called viral protein R (Vpr) that plays an important role in the viral life cycle and the pathogenesis of HIV-1.
These Vpr specific activities include cytoplasmic-nuclear shuttling, induction of cell cycle G2 arrest and cell killing. The cytoplasmic-nuclear shuttling is believed to participate in nuclear transport of the proviral integration complex (PIC). The cell cycle G2 arrest induced by Vpr is thought to suppress human immune functions by preventing T cell clonal expansion and to provide an optimized cellular environment for maximal levels of viral replication. In addition, Vpr induces apoptosis, which may contribute to the depletion of CD4 T cells in HIV-infected patients. Since the Vpr-specific activities have been linked to such clinical manifestation of AIDS as activation of viral replication, suppression of host immune responses and depletion of CD4+ T-lymphocytes, identification of new molecular probes that can inhibit the Vpr activities could potentially provide a new approach to reduce Vpr-mediated detrimental effects in HIV-infected patients, and thus prolong patient's lives. Currently, there are no anti-Vpr drugs.
A fission yeast (Schizosaccharomyces pombe) model system for the Vpr studies has been developed which measures HIV-1 Vpr-induced cell death. This assay will be used for to screen the NIH Molecular Libraries Small Molecule Repository (MLSMR) identify small molecule HIV-1 Vpr inhibitors.
NIH Chemical Genomics Center [NCGC]
NIH Molecular Libraries Probe Centers Network [MLPCN]
Assay Submitter (PI): Richard Zhao, University of Maryland
The fission yeast RE007 strain was used, which carries a single integrated copy of HIV-1 vpr gene in the yeast chromosome. The starting culture was frozen stock 100ul of yeast RE007 in 150ml of *PMG+AL medium, Incubation in 30 degree plus 99% humidity for 18 hours. Next day dispensed 2.5ul of PMG+AL medium in each well to 1536 well white solid plate, then 23nL compound were delivered to each well using a pin tool. Check OD for overnight culture and add cell density at 0.01 for each well, incubation in 30 degree plus 99% humidity for 24 hours. After add 5 ul of *BacTiter/Glo detect reagent to each well at room temperature for 5 minutes then to red out results with Viewlux CCD camera.
For orientation: qHTS replaces the single test concentration by a dilution series.
As for `COc1ccc(CCN(C)C(=O)C23CC4CC(CC(Cl)(C4)C2)C3)cc1OC`, the “activity change, negative = less growth” value is 10.3%.

Consider `CC(C)Nc1ncnc2c1ncn2[C@H]1CN(Cc2ccncc2)C[C@@H](CO)O1`, for which the activity change, negative = less growth is 1.71% [at 18.4 µM].

`CSc1c(SCc2ccccc2)cnn(Cc2ccccc2)c1=O`: the “activity change, negative = less growth” value was 8.78%.

With `CC(NC(=O)Nc1cccc([N+](=O)[O-])c1)c1ccc2c(c1)OCO2` (stereo not given), the “activity change, negative = less growth” value is 10.8%.

For the compound `Cc1cccc(C(=O)NCc2nnc(SC(C)C(=O)Nc3nnc(C)s3)n2C)c1` (stereo not given), the “activity change, negative = less growth” value is 31.2%.

`COC(=O)c1cc(C(=O)OC)cc(N2C(=O)CC(N3CCN(c4ccccc4)CC3)C2=O)c1` (stereo not given): the “activity change, negative = less growth” value is -22.8%.

As to `Cc1cccc(N2CCN(Cc3nc(C4CC4)no3)CC2)n1`, the “activity change, negative = less growth” value is -6.17%.

On to `Cc1ccc(-c2nn(-c3ccc(F)cc3)cc2C(=O)NCC(c2cccs2)N2CCOCC2)cc1` (stereo not given), for which the “activity change, negative = less growth” value was 19.5%.

Turning to `O=C(c1cccc(Br)c1)N1CCN(C2=NS(=O)(=O)c3ccccc32)CC1`, the “activity change, negative = less growth” value is -12.3%.

In the case of `CN(C)C(CNC(=O)c1cc(Br)c(Br)s1)c1ccco1` (stereo not given), the “activity change, negative = less growth” value is 3.37%.

With `CN(O)C(=S)c1ccccc1`, the Potency was 12.6 µM (active).

Regarding `Cc1nn(C)c(C)c1S(=O)(=O)N1CCc2ccccc21`, the “activity change, negative = less growth” value is 12.9%.

`NC(=O)COC(=O)c1sc2cc(F)ccc2c1Cl`: the Potency is 25.1 µM (active).

For the compound `CCCCOC(=O)c1ccc(N2C(=O)CC(N3CCN(C/C=C/c4ccccc4)CC3)C2=O)cc1` (stereo not given), the “activity change, negative = less growth” value is -15.3%.

On to `Cc1ccccc1OCC(=O)NCC(=O)OCC(=O)c1ccc2ccccc2c1`, for which the “activity change, negative = less growth” value is -1.1%.

For the compound `O=C(O)CCCn1cc(NC(=O)COc2cccc(Cl)c2)cn1`, the “activity change, negative = less growth” value is 11.7%.

In the case of `O=C(C(=O)N1CCN(c2ccccc2)CC1)c1ccc2c(c1)OCO2`, the “activity change, negative = less growth” value was -7.63%.

With `CCc1nnc(NC(=O)CSCc2cc(=O)n3cc(C)sc3n2)s1`, the “activity change, negative = less growth” value is 7.37%.

For the compound `CC(C)NC(=O)CSc1ccccc1C(=O)NCc1ccc2c(c1)OCO2`, the “activity change, negative = less growth” value is -6.89%.

Consider `Cc1ccc(S(=O)(=O)NCCCn2ccnc2)cc1C(=O)NC(C)C`, for which the “activity change, negative = less growth” value was 11.2%.

Regarding `O=C(OCC(O)C(O)COC(=O)c1ccccc1)c1ccccc1` (stereo not given), the “activity change, negative = less growth” value is 11%.

For `Cc1ccc2c(Cl)c(C(=O)Nc3nn[nH]n3)sc2c1`, the “activity change, negative = less growth” value was 2.79%.

As to `CN(C)C(=O)c1cccc(-c2cnc3sc(NCc4ccc5c(c4)OCO5)nn23)c1`, the “activity change, negative = less growth” value was 17.8%.

`CCC(C)c1ccccc1N1CC(C(=O)N2CCN(S(=O)(=O)c3ccc(F)cc3)CC2)CC1=O` (stereo not given): the “activity change, negative = less growth” value was 6.94%.

For the compound `O=C(NC(c1ccc(-c2ccccc2)cc1)c1cnccn1)C1CCN(CCOc2ccc(Cl)cc2Cl)CC1` (stereo not given), the activity change, negative = less growth is -8.16% [at 18.4 µM].

Turning to `O=C(COc1ccccc1Cl)Nc1ccccc1C(=O)NC1CC1`, the “activity change, negative = less growth” value is 6.03%.

As to `O=C(Nc1ccc(S(=O)(=O)N2CCc3ccccc3C2)cc1)c1ccccc1`, the “activity change, negative = less growth” value was -4.11%.

In the case of `O=C(CCN1CCc2ccccc2C(O)(c2ccccc2)C1)c1ccc2c(c1)OCCO2` (stereo not given), the Potency is 5.62 µM (active).

As for `O=C(Nc1nnc(C2COc3ccccc3O2)o1)c1ccc(F)cc1` (stereo not given), the “activity change, negative = less growth” value is -17.2%.

In the case of `CCOC(=O)c1ccc(N2C(=O)CC(N(C)Cc3ccccc3)C2=O)cc1` (stereo not given), the Potency is 12.6 µM (active).

As for `COc1ccccc1C(=O)NCc1nnc(SC(C)C(=O)Nc2nccs2)n1C` (stereo not given), the “activity change, negative = less growth” value is 2.26%.

Consider `O=S1(=O)CCOC[C@H](CC2CCCCC2)N1Cc1ccc(F)cc1`, for which the “activity change, negative = less growth” value was -0.533%.

For `CCOC(=O)N(Cc1ccccc1)C1CC1`, the “activity change, negative = less growth” value was 12.2%.

For `CC(C)OC(=O)c1ccc(NCc2cc(O)ccc2O)cc1Cl`, the Potency was 28.2 µM (active).

On to `Cc1ccc(S(=O)(=O)N(c2cccc(C)c2)C2CCS(=O)(=O)C2)cc1` (stereo not given), for which the “activity change, negative = less growth” value was -5.48%.

As to `CC1CCCC(C)N1C(=O)CN1CCN(c2nc(-c3ccc(F)cc3)cs2)CC1` (stereo not given), the “activity change, negative = less growth” value is 2.33%.

With `O=C(OCC(=O)N1CCN(c2ccccc2)CC1)c1ccc([N+](=O)[O-])s1`, the Potency is 39.8 µM (active).

Consider `CCOc1ccc(C(C(=O)NCCOC)N(CCOC)C(=O)CCC(=O)Nc2ccccn2)cc1` (stereo not given), for which the “activity change, negative = less growth” value is -3.53%.

For `O=C1COc2ccc(C(=O)COC(=O)CCOc3ccccc3)cc2N1`, the “activity change, negative = less growth” value is 2.66%.

Take `Cc1cc(NC(=O)CSc2nccn2-c2ccc([N+](=O)[O-])cc2)no1`: the “activity change, negative = less growth” value is 11.4%.

With `Cc1ccc(C)c(OCCC(=O)OCC(=O)N2CCN(c3ccccc3)CC2)c1`, the “activity change, negative = less growth” value is -7.5%.

`COc1ccc(-c2csc3nc(-c4ccccc4F)oc(=O)c23)cc1OC`: the “activity change, negative = less growth” value is 26.5%.

Turning to `COC(=O)c1ccc(CNC(=O)c2ccc3oc(C(C)C)nc3c2)cc1`, the “activity change, negative = less growth” value was -1.64%.

For the compound `COC(=O)[C@@H]1C[C@@]2(O)[C@H](O)[C@H](O)[C@H](O)C[C@H]2N1Cc1ccc(C)s1`, the “activity change, negative = less growth” value was 8.05%.

On to `O=C(CN(CC1CCCO1)C(=O)CNS(=O)(=O)c1ccccc1)NCc1ccccc1` (stereo not given), for which the “activity change, negative = less growth” value was 10.6%.

On to `O=C1C(Cl)=C(Oc2ccccc2)C(=O)c2ccccc21`, for which the Potency is 3.16 µM (active).

For `CCOc1ccc(C(=O)CCC(=O)NC2=NCCS2)cc1`, the “activity change, negative = less growth” value is -25.9%.

For the compound `CCSC1(SCC)N=C(N)C2(C#N)C(c3ccccc3)NC(C)=CC12C#N` (stereo not given), the Potency was 4.47 µM (active).

On to `CCOc1ccc(CCNC(=O)CSc2cc(=O)n(C)c3ccc(Cl)cc23)cc1OCC`, for which the “activity change, negative = less growth” value is -8.18%.

In the case of `O=C(Nc1cccc2ccccc12)c1[nH]c(-c2ccccc2)c2c1C(=O)N(C1CC1)C2=O`, the “activity change, negative = less growth” value was 8.14%.

The values are drawn from PubChem BioAssay AID651644 (National Center for Advancing Translational Sciences (NCATS), 2012).
